Assay [1] can be described thus: qHTS assay to identify small molecule agonists of the constitutive androstane receptor (CAR) signaling pathway - cell viability counter screen (AID 1224836). Note: series mostly up to about 92 µM; nearly all actives have a fitted effect of over 45% in size. The method, boiled down:
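Fluorescence from CellTiter-Fluor indicates live cells after 23 h exposure. The human hepatoma line expresses hCAR and a CYP2B6-2.2kb reporter. Incubation medium contains 0.75 uM PK11195 (final).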

The nature of assay [2]: qHTS assay to identify small molecule antagonists of the constitutive androstane receptor (CAR) signaling pathway - cell viability counter screen (AID 1224837). Note: series mostly up to about 92 µM; nearly all actives have a fitted effect of over 45% in size. In a few lines: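 Cytotoxicity counter-screen: CellTiter-Fluor fluorescence after 23 h compound exposure (15-point qHTS) in double-stable HepG2-CYP2B6-hCAR cells, with 50 nM CITCO added.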
Assay [3] deals with Nuclear receptor subfamily 1 group I member 3 (Homo sapiens) (UniProt Q14994). Kind of assay: qHTS assay to identify small molecule antagonists of the constitutive androstane receptor (CAR) signaling pathway (AID 1224838).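 Note: HepG2 cells stably expressing hCAR with CYP2B6 luciferase reporter stimulated by CITCO; nearly all actives have a fitted effect of over 40% in size.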 In a few lines:
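Antagonism measured as luciferase signal (ONE-Glo, 30 min, room temperature) in CAR-stimulated cells: HepG2-CYP2B6-hCAR double-stable line exposed 24 hr at 37 C to compound in a 15-point series plus 50 nM CITCO.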

Assay [4] has the same target. The assay can be described thus: qHTS assay to identify small molecule agonists of the constitutive androstane receptor (CAR) signaling pathway (AID 1224839).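 For activation: HepG2 cells stably carrying human CAR and a CYP2B6 luciferase reporter; series mostly up to about 92 µM.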 Note: nearly all actives have a fitted effect of over 15% in size. Note: potency is the fitted concentration of half-maximal effect. The method, boiled down:
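Stable hCAR/CYP2B6-2.2kb HepG2 line in DMEM with 10% FBS; compounds (15 concentrations) and 0.75 uM PK11195 final, 24 h at 37 C/5% CO2, then ONE-Glo luminescence after 30 min.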

The nature of assay [5]: qHTS assay to identify small molecule antagonists of the estrogen related receptor signaling pathway with the pleiotropic PPARgamma coactivator (PGC) from Tox21 10K library - cell viability counter screen (AID 1224840; active = well fitted cell-killing curve with a large enough effect in the repeat runs, not every such curve was filed as active; note: nearly all actives have a fitted effect of over 40% in size). The method, boiled down:
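Counter-screen for cytotoxicity: after 17.5 h compound exposure at 37 C, CellTiter-Fluor reagent added to PGC/ERR cells for 30 min and fluorescence read. Cells were seeded at 2,000 per well 6 h before dosing.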

Assay [6] in a line: qHTS assay to identify small molecule agonists of H2AX (AID 1224845; active = well fitted activation curve with a large enough effect in the signal ratio in the repeat runs, not every such curve was filed as active; the % refers to the signal ratio). The method, boiled down:
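Phospho-H2AX Ser139 measured by HTRF (ex 320 nm; em 665 and 620 nm) after 24 hr antibody incubation. Compounds, 15 concentrations, 0.76% DMSO, were applied to CHO-K1 cells for 3hr at 37C before lysis.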

Assay [7] is described as follows: qHTS assay to identify small molecule agonists of the hypoxia (HIF-1) signaling pathway (AID 1224846; active = well fitted activation curve with a large enough effect in the signal ratio in the repeat runs, not every such curve was filed as active; the % refers to the signal ratio). In a few lines: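 Compounds added to ME-180 cells carrying hypoxia-response-element beta-lactamase reporter (0.5% dialyzed FBS, 5 h preplating), 17 h at 37C; agonist activity detected by CCF4-AM B/G FRET read-out.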
Assay [8] in a line: qHTS assay to identify small molecule agonists of H2AX - cell viability counter screen (AID 1224847; calls by dose curve; note: top concentration of the series differs between compounds; nearly all actives have a fitted effect of over 30% in size). In a few lines:
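Viability of CHO-K1 (wild type) cells after 3 hr compound exposure was measured by CellTiter-Glo luminescence.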

A short description of assay [9]: qHTS RealTime-Glo MT Cell Viability Assay in HepG2 cells - 24 hour (AID 1224867). Note: nearly all actives have a fitted effect of over 50% in size. In a few lines: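 qHTS, HepG2, 600 cells/well, RealTime-Glo (NanoLuc + prosubstrate) added with cells; 5 h preincubation; DMSO compound addition; 37 C; luminescence at 0/8/16/24/32/40 h.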
Assay [10] in a line: qHTS RealTime-Glo MT Cell Viability Assay in HEK293 cells - 32 hour (AID 1224868). Note: top concentration of the series differs between compounds; nearly all actives have a fitted effect of over 50% in size. In a few lines:
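Assay medium contained NanoLuc luciferase plus cell-permeant prosubstrate, added with HEK293 cells at 600 cells/well. After 5 h at 37 C/5% CO2 compounds were added; plates stayed at 37 C for 40 h with serial luminescence reads.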

Assay [11] in a line: A CellTox Green Cytotoxicity Assay to monitor cytotoxicity in HEK293 cells - 0 hour (AID 1224869). Note: nearly all actives have a fitted effect of over 50% in size. In a few lines: (§1)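 Fluorescence from a DNA-binding dye excluded by viable cells was measured repeatedly in the same HEK293 wells (600 cells/well) during continuous compound exposure at 37 C. Each assay gives one read point: 0, 8, 16, 24, 32 or 40 h.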
Assay [12] is described as follows: qHTS RealTime-Glo MT Cell Viability Assay in HepG2 cells - 40 hour (AID 1224870). Note: nearly all actives have a fitted effect of over 50% in size. In a few lines: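 Real-time viability: cells seeded at 600 per well together with NanoLuc and cell-permeant prosubstrate, compounds added after 5 h incubation. Luminescence tracked at 0, 8, 16, 24, 32 and 40 h of exposure.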
Assay [13] is described as follows: A CellTox Green Cytotoxicity Assay to monitor cytotoxicity in HEK293 cells - 40 hour (AID 1224871). Note: nearly all actives have a fitted effect of over 45% in size. The method, boiled down: as §1
In assay [14] the target is Luciferin 4-monooxygenase (Photinus pyralis) (UniProt P08659). The assay can be described thus: qHTS assay to identify small molecule inhibitors of firefly luciferase (AID 1224835). Note: series mostly up to about 120 µM; nearly all actives have a fitted effect of over 25% in size. The method, boiled down:
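Inhibition of purified Photinus luciferase is measured by luminescence. Substrate levels (D-luciferin, ATP) sit at their KM values. Each compound is tested in a concentration series.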

Assay [15] concerns the target Thyrotropin receptor (Homo sapiens) (UniProt P16473). The assay can be described thus: qHTS assay to identify small molecule agonists of the thyroid stimulating hormone receptor (TSHR) signaling pathway (AID 1224843; calls by dose curve; note: nearly all actives have a fitted effect of over 45% in size). In a few lines: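 Agonist activity read as cAMP rise via d2/cryptate HTRF competition, 1 h room-temperature detection, in HEK293 cells expressing TSHR. Fifteen-point titrations, each run in triplicate, with a 30 min room-temperature incubation beforehand.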

Assay [16] is described as follows: qHTS assay to identify small molecule agonists of the hypoxia (HIF-1) signaling pathway - cell viability counter screen (AID 1224844; calls by dose curve; note: nearly all actives have a fitted effect of over 50% in size). In a few lines:
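Cytotoxicity measured by CellTiter-Glo ATP luminescence in the wells also read for beta-lactamase signal. Cells were HRE-bla ME-180 (2,000/well, 0.5% dialyzed FBS), exposed to compounds for 17 h at 37C.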

Assay [17] can be described thus: qHTS assay to identify small molecule antagonists of the estrogen related receptor (ERR) signaling pathway from Tox21 library (AID 1224848). Note: nearly all actives have a fitted effect of over 50% in size. In a few lines:
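Luciferase luminescence (ONE-Glo, 30 min room temperature) was the read-out. Cells of the NTP-supplied ERR line, 2,000 per well, were given 6 h at 37 C before compound addition in DMSO and 18 h exposure at 37 C.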

Assay [18] is described as follows: qHTS assay to identify small molecule agonists of the estrogen related receptor (ERR) signaling pathway from Tox21 library (AID 1224849; calls by dose curve; note: nearly all actives have a fitted effect of over 15% in size). In a few lines:
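Luminescent agonist read-out (One-Glo, 30-minute room-temperature incubation) following 18-hour compound treatment at 37 C of the ERR cell line, which had been plated 6 hours before dosing.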

Molecules are shown by their SMILES. Unmarked numbers belong to inactive results. Results filed as inconclusive are left out. Activity calls are given as the source filed them. Unless noted, calls come from the whole dose curve; as a rule, active = well fitted curve in the direction sought with a large enough effect in the repeat runs; inconclusive = weak or mixed curves; inactive = no such curve, though single readings can be large; an effect the other way counts as inactive or inconclusive.
% is set by controls: 0 for no effect and ±100 for the full control effect.

Chain of Thyrotropin receptor (Homo sapiens) (P16473 whole entry, looked up): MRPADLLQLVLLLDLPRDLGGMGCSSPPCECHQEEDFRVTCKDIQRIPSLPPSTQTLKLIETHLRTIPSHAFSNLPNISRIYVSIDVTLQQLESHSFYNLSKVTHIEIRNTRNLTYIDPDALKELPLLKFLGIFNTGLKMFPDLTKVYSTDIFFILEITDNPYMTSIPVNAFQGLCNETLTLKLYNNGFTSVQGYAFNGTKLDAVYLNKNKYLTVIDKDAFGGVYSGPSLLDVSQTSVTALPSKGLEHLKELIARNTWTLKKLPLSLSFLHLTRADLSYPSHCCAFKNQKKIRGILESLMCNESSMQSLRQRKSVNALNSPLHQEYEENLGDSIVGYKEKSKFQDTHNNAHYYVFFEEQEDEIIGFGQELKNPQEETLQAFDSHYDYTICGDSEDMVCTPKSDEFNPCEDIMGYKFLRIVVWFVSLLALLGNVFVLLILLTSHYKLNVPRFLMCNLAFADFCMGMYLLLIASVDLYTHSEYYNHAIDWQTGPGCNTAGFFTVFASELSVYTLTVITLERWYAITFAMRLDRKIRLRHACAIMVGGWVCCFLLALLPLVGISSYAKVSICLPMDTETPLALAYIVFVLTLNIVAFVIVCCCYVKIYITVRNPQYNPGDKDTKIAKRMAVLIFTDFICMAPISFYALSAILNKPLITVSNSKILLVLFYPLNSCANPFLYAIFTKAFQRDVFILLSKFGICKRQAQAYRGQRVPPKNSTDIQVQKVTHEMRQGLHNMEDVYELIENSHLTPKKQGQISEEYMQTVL
Chain of Nuclear receptor subfamily 1 group I member 3 (Homo sapiens) (Q14994 whole entry, looked up): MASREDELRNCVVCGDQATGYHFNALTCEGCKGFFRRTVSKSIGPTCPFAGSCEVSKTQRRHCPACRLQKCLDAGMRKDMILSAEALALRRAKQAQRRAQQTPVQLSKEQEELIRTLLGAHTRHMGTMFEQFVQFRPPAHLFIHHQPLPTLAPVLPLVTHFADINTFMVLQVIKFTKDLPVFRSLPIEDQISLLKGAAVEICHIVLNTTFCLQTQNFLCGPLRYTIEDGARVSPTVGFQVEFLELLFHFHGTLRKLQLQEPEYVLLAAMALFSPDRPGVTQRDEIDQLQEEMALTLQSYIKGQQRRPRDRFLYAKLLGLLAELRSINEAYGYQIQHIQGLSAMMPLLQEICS
Chain of Luciferin 4-monooxygenase (Photinus pyralis) (P08659 whole entry, looked up): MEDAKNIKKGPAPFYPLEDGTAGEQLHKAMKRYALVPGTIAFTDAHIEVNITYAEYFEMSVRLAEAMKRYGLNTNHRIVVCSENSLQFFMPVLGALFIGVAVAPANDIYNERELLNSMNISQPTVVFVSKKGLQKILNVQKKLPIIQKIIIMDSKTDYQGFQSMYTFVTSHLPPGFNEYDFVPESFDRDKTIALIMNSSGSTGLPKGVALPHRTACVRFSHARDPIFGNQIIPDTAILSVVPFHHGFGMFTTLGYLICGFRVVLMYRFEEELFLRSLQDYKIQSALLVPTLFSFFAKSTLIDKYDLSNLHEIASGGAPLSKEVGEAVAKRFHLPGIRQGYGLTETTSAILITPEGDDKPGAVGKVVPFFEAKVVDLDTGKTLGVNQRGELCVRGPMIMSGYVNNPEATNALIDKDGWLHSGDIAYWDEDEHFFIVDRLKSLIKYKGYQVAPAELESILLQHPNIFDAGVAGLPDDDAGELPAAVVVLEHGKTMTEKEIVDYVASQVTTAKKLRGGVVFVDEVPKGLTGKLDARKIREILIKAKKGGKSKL

In the case of `CCN1CCOCC1`, the outcome in assay [1], in assay [2], in [5], in [7], in assay [8] and in assay [9] was inactive. For the same molecule, the molecule was called inactive in [11]. Also, the Potency entry in assay [3], in assay [4], in [6], in assay [10], in [12] and in assay [13] was “inactive” each time.
`CNCCO`: the Potency result in [14], in assay [15], in assay [6], in assay [10], in [12] and in assay [13] was “inactive” each time. Besides, the call in assay [1], in assay [2], in assay [7], in [9] and in [11] was inactive.
As to `O=C(O)c1cn(C2CC2)c2cc(N3CCNCC3)c(F)cc2c1=O`, the call in assay [1], in [2], in assay [5], in assay [8], in assay [9] and in assay [11] was inactive. Besides, the Potency entry in [15], in assay [16], in assay [12] and in assay [13] was “inactive” each time.
On to `Nc1ccccn1`, for which the molecule was called inactive in assay [1], in assay [2], in assay [5], in assay [7], in assay [8] and in [9]. Further, the outcome in assay [11] was inactive. Further, the Potency result in [3], in [4], in assay [6], in assay [10], in assay [12] and in [13] was “inactive” in each case.
`CN1CC(=O)N/C1=N/C(=O)Nc1cccc(Cl)c1`: the result in assay [1], in assay [2], in assay [5], in [7], in assay [8] and in assay [9] was inactive. In addition, the outcome in [11] was inactive. Also, the Potency result in assay [3], in assay [15], in assay [16], in assay [6], in assay [10] and in assay [12] was “inactive” in each case. Besides, the Potency result in assay [13] was “inactive”. The Potency in [4] was 33.5 µM (active).
Regarding `CC1(C)[C@@H]2CC[C@@]1(C)[C@H](O)C2`, the call in [1], in assay [2], in [5], in assay [7], in [8] and in assay [9] was inactive. Besides, the call in [11] was inactive. In addition, the Potency result in assay [15], in [16], in [10] and in assay [12] was “inactive” in each case.
Take `CCCCc1nc(Cl)c(CO)n1Cc1ccc(-c2ccccc2-c2nn[nH]n2)cc1`: the molecule was called inactive in assay [1], in assay [2], in [5], in assay [7], in [8] and in assay [9]. In addition, the call in assay [11] was inactive. The Potency result in [4], in [16], in assay [6], in assay [10], in assay [12] and in assay [13] was “inactive” each time.
As to `CCC(C)(CN(C)C)OC(=O)c1ccccc1` (stereo not drawn), the molecule was classed as inactive in [1], in assay [2], in assay [5], in assay [8], in assay [9] and in assay [11]. Further, the Potency result in [16], in assay [6], in assay [10], in assay [12] and in [13] was “inactive” in each case.
With `NC(N)=NCCN1CCCCCCC1`, in [14], the activity change, negative = inhibition is -0.118% [at 0.435 µM]. For the same molecule, in assay [15], the activation was -0.603% [at 0.349 µM]. Moreover, the figures for the activity change, negative = cytotoxicity in assay [16], in assay [8] and in assay [9] were -1.67% [at 0.29 µM], 0.639% [at 0.582 µM] and 0.287% [at 0.29 µM], respectively. The activation (H2AX phosphorylation) in [6] is 0.429% [at 0.582 µM]. The activity, negative = inhibition in [17] is 12.8% [at 0.349 µM]. In addition, the activity change, positive = activation in [18] is 7.2% [at 0.349 µM]. For the same molecule, the activity change, negative = cytotoxic in assay [10] was -3.18% [at 0.29 µM]; in assay [12], 0.511% [at 0.29 µM]. In assay [11], the cytotoxicity was 4.87% [at 0.29 µM].

Source of the values: PubChem BioAssay (Tox21).
